This is a sample that favours compounds with a hit; in the whole collection about 14% have one here.
USP17 block: blocks human USP17 ubiquitin-rhodamine cleavage; A8MUK1; purified USP17, Ub-rhodamine cleavage fluorescence, 3 h; inhibition, % at 50 µM; 47,000 compounds, 6.5% hits; AID 1645855
USP30 inh: blocks human USP30 ubiquitin-rhodamine cleavage. Q70CQ3. purified USP30, Ub-rhodamine cleavage fluorescence. inhibition, % at 25 µM. 47,000 compounds, 5.3% hits
USP28 block: inhibitors of human USP28 deubiquitinase | Q96RU2 | purified USP28, Ub-rhodamine cleavage fluorescence, 30 min | inhibition, % at 25 µM | 47,000 compounds, 3% hits | AID 1645857
USP8 inh: inhibitors of human USP8 deubiquitinase. P40818. purified USP8, Ub-rhodamine cleavage fluorescence, 30 min. inhibition, % at 20 µM. 47,000 compounds, 4.2% hits
Target sequence (P40818 whole entry, looked up): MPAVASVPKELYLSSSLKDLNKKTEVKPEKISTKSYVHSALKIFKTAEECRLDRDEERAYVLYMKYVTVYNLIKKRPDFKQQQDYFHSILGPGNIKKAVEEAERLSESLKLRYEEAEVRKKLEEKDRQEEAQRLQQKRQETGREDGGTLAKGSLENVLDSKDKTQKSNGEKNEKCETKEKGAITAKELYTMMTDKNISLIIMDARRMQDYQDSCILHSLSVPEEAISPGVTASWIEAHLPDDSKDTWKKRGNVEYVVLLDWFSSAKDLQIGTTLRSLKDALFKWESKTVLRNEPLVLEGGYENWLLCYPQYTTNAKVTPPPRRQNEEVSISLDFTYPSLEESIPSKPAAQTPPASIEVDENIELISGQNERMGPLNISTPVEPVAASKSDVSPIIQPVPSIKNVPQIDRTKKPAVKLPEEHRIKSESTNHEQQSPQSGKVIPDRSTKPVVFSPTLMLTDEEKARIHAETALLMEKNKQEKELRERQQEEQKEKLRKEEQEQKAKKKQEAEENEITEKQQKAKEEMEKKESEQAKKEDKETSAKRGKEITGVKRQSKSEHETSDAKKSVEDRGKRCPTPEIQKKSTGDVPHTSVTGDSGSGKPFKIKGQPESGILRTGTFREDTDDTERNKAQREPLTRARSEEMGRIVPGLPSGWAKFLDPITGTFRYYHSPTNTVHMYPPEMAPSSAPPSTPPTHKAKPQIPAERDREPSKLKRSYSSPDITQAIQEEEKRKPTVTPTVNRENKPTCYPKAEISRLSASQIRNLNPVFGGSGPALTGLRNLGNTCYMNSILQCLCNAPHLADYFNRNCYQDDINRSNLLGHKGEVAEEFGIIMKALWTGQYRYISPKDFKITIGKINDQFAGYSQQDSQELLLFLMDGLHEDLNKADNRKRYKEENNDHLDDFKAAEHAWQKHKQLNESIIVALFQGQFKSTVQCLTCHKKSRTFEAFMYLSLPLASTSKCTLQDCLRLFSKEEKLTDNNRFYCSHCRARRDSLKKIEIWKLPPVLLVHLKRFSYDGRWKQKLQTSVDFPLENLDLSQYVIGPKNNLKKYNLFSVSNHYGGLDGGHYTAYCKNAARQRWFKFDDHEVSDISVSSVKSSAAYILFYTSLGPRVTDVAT
USP10 block: blocks human USP10 ubiquitin-rhodamine cleavage; inhibition, % at 20 µM; 47,000 compounds, 1.1% hits; AID 1645856; purified USP10, Ub-rhodamine fluorescence, 60 min; Q14694
* hit, by the source's call; nt = no result shown. No stated cut-off is given here; in the data, active means inhibition above about 30%; inactive means the rest.

SMILES	USP17 block	USP30 inh	USP28 block	USP8 inh	USP10 block
O=S(=O)(c1cnc[nH]1)N1C[C@H]2CC[C@@H](Oc3cccnc3)[C@H]2C1	9.3	10.5	9.5	-4.1	1.8
Cc1ccc(S(=O)(=O)Nc2ccc(NC(=O)CC3OC(=O)c4ccccc43)cc2)cc1[N+](=O)[O-] (centres undefined)	0.4	13.1	7.2	-78.6	4.1
O=C(CSc1n[nH]c2nc3ccccc3n12)Nc1ccc2c(c1)OCCO2	27.0	9.8	30.7*	-5.5	2.1
Cc1ccc(-n2nnc(-c3noc(-c4ccncc4)n3)c2C)cc1	20.5	9.9	3.9	8.1	-0.3
O=C(Nc1ccccc1)c1ccc2c(c1)S(=O)(=O)Nc1ncnn1-2	-2.4	5.4	-2.7	1.3	2.6
CSCC[C@H](NC(=O)Cc1ccc2c(c1)OCCO2)c1nnc2ccccn12	-4.8	15.6	-10.2	-38.8	1.6
CCc1ccc(NC(=O)CN=C2NS(=O)(=O)C(c3ccc(CC)cc3)=C2C)cc1	57.7*	23.1	22.3	1.2	7.6
CCC1=C(c2ccc(C)cc2)S(=O)(=O)NC1=NCC(=O)NC(C)c1ccccc1 (centres undefined)	54.4*	14.1	7.0	0.0	5.6
O=C(NCCc1nc2ccccc2n1CCOc1ccccc1Cl)C1CCCCC1	64.1*	55.4*	30.0*	83.1*	37.5*
O=C(NCc1ccc2c(c1)OCO2)c1ccccc1OCc1ccc(F)cc1	32.5*	30.8*	17.1	15.5	14.3
Cc1cccc(NC(=O)c2cc3cccnc3n(C)c2=O)c1	-1.2	-36.5	31.4*	-8.3	-2.2
CCn1c(=O)c(=O)[nH]c2cc(C(=O)Nc3cccc(-c4csc(C)n4)c3)ccc21	58.1*	-14.5	75.0*	18.4	2.0
Cc1ccc(-c2cn(CC(=O)N3CCN(c4ccccn4)CC3)c(=O)o2)cc1	77.0*	35.5*	20.0	29.7	15.8
Cc1ccc2nc(-c3ccccc3O)c(NCCc3ccccc3)n2c1	16.0	-12.3	5.8	79.6*	7.2
O=C(NCc1ccccc1)C1CCN(c2cncnc2N2CCOCC2)CC1	7.0	28.8	11.8	15.6	-0.9
Cc1c(C#N)c2ccccc2n1CC(=O)NC1CCCCCC1	-12.6	9.5	-5.8	-19.4	-0.3
CN1CCc2nc(N3CCN(C(=O)CCc4ccccc4)CC3)sc2C1	-21.6	-16.2	-6.1	0.3	-3.3
CC(=O)c1ccc(S(=O)(=O)N(Cc2ccc(C(=O)NC3CC3)cc2)C2CC2)cc1	27.1	30.1*	15.1	15.6	4.6
COc1ccc(-c2[nH]ncc2CN2CCN(c3ccc(F)cc3)CC2)cc1	-35.2	-16.1	-6.4	-114.7	2.8
CC(NC(=O)C1CCN(S(C)(=O)=O)c2ccccc2O1)c1ccccc1 (centres undefined)	11.6	32.6*	9.9	16.6	4.3
O=C(Cc1ccccc1F)N1CCC2(CC1)CC1(CO2)Nc2ccccc2-n2cccc21 (centres undefined)	52.5*	-17.1	1.2	93.5*	5.4
COc1ccc(C(=O)Nc2cc(-c3ccccn3)no2)cn1	4.8	20.2	62.5*	17.4	-0.4
COc1ccc(/C=C2\CSc3sccc3C2=O)cc1	20.2	21.1	49.7*	11.5	1.9
CCN1CCN(C(=O)CN2C(=O)C3CCCN3C(=O)c3cc(C)ccc32)CC1 (centres undefined)	-17.3	-20.1	-16.8	1.3	1.0
CCc1noc(C)c1C(=O)OC(C)C(=O)c1[nH]c(C)c(C(=O)OC)c1C (centres undefined)	20.9	0.2	13.9	6.8	-1.0
SMILES	USP17 block	USP30 inh	USP28 block	USP8 inh	USP10 block
COc1cccc(CNC(=O)C2CCCN(S(=O)(=O)N3CCCCCC3)C2)c1OC (centres undefined)	4.5	14.8	9.5	8.8	0.7
CN(CCCNC(=O)c1cccc2c1SCCC2=O)c1ccccc1	53.9*	-0.5	8.4	40.2*	-8.0
O=C(NCc1ccc2c(c1)OCO2)c1nnc(Cc2ccc(F)cc2)o1	56.4*	22.2	5.2	9.3	2.6
O=C(CCn1c(=O)c2ccccc2n(Cc2ccc([N+](=O)[O-])cc2)c1=O)NCc1ccco1	6.4	1.0	0.4	-19.4	20.0
CC(C)N(Cc1cc(=O)[nH]c2ccccc12)C(=O)c1cccc(Br)c1	1.6	26.5	5.5	11.7	2.4
COc1ccc(CN2CCCC(c3ncc(Cl)cc3S(C)(=O)=O)C2)cc1 (centres undefined)	-7.8	2.0	-6.8	-12.1	-0.8
O=S(=O)(c1ccc(-c2ccco2)cc1)C1CCN(Cc2cccnc2)CC1	20.6	-39.4	-6.8	4.9	-2.8
CCOc1ccccc1C(=O)Oc1ccc2c(C)cc(=O)oc2c1	59.4*	31.0*	7.6	35.3*	10.1
COc1cccc(CC(=O)Nc2cnc(-c3ccc(Cl)cc3)nc2)c1	36.7*	2.4	9.1	79.0*	5.6
COc1ccc(C(=O)OCC(=O)N2CC(=O)Nc3ccccc32)c(OC)c1	-10.7	-16.1	-7.3	-5.8	-5.5
CCn1cc(-c2cc(C(=O)N3C[C@@H]4C[C@@]5(C)[C@H](CCC[C@@H]35)N4C(C)=O)on2)cn1	-16.5	-11.6	-14.6	-19.9	-1.0
Cc1nc(-c2ccn[nH]2)cc(C2CCCN(S(C)(=O)=O)C2)n1 (centres undefined)	-4.3	14.0	9.3	-140.2	1.8
O=C1NC2(COC3(CCNCC3)C2)Nc2ccc(Cl)cc21 (centres undefined)	-11.1	-9.5	0.1	-9.4	-5.3
C1=CCC(CN(CCCn2ccnc2)Cc2cnc[nH]2)CC1 (centres undefined)	0.0	6.4	-1.8	32.4*	0.0
Cc1ccc(NC(=O)c2noc3c2CCc2sccc2-3)cc1Cl	12.8	20.4	11.3	20.4	11.3
CCN(c1ccccc1)S(=O)(=O)c1cc2[nH]c3c(c2cc1C)C(=O)CC(C)(C)C3	32.9*	18.2	5.6	7.5	3.3
COc1ccc(CCNC(=O)CCn2c(=O)c3ccccc3n(Cc3ccccc3C#N)c2=O)cc1OC	3.1	15.4	2.0	-18.2	2.9
COc1ccc(S(=O)(=O)c2cnc3ccc(Cl)cc3c2NCc2ccccc2)cc1	2.0	30.4*	4.3	4.5	6.5
Cc1nc2ccccc2c(=O)n1Cc1ccc(-c2ccccc2)cc1	51.4*	-1.9	-10.7	2.7	2.9
Cc1ccc2c(c1)c1ncn(Cc3nc(C)no3)c(=O)c1n2CC(=O)NCc1ccccc1	71.5*	87.4*	57.9*	35.3*	30.0*
CCOc1cccc(CNC(=O)C2c3ccccc3CC(=O)N2CC)c1 (centres undefined)	26.6	2.0	2.5	55.3*	0.9
Cn1ccc2c(cc(C(=O)NC3CCN(Cc4ccccc4)CC3)n2C)c1=O	-31.3	-35.4	31.7*	-6.7	-4.8
O=C(CCn1c(=O)c2ccccc2n(Cc2cc(=O)n3ccccc3n2)c1=O)NCCc1ccc(Cl)cc1	48.4*	61.4*	15.8	12.5	10.1
COc1ccc(C2c3[nH]c4ccccc4c3C[C@@H]3C(=O)N(C4CCCC4)CC(=O)N23)cc1OC (some centres undefined)	-29.6	-125.7	-16.2	-12.2	-3.6

Screens from PubChem.
